Compounds without any hit were thinned out: in the full panel of roughly 83,000, 20% have a hit.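 Note: values are percent growth. 100 is the growth of untreated cells, values between 100 and 0 indicate rising inhibition; between -100 and 0 indicates cell death.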 Unmarked numbers belong to inactive results. The source made the active and inactive calls. How the source made its calls: active means growth percent below 10; inactive means the rest.
system: ACHN renal; test: NCI-60 one-dose screen, 48 h (100 = growth as untreated, 0 = no growth, -100 = all killed); conditions: 10 µM unless noted

Row | SMILES | growth
1 | COc1ccc2c(c1)CC[C@@H]1[C@@H]2CC[C@]2(C)[C@@H](O)C(=O)C[C@@H]12 | 94.9%
2 | C[C@@H]1CN(c2nc3c(cc2F)c(=O)c(C(=O)O)cn3C(C)(C)C)C[C@H](C)N1 | 99.8%
3 | NS(=O)(=O)c1ccc(-n2ncc3c(NC4CCCCC4)ncnc32)cc1 | 92.3%
4 | CCOC(=O)C1=CCC(n2cc(C)c(=O)[nH]c2=O)O1 (stereo not drawn) | 103%
5 | O=CNc1ccc2c(c1)Cc1cc([N+](=O)[O-])ccc1-2 | 56.6%
6 | CC(=O)[C@H]1CC[C@H]2[C@@H]3C[C@H](C)C4=CC(=O)CC[C@]4(C)[C@H]3C(=O)C[C@]12C | 95.8%
7 | Cc1ccc2nc(SCC(=O)Nc3ccc(-c4nc5ccccc5s4)c(Cl)c3)[nH]c2c1 | 106%
8 | Cc1ccc(C(=O)Cc2ccccc2)c(O)c1 | 102%
9 | ICCC(c1ccccc1)(c1ccccc1)c1ccccc1 | 68.9%
10 | c1ccc(CN=C(NCc2ccccc2)NCc2ccccc2)cc1 | 73.1%
11 | Oc1ccc(/C=N/Nc2nc3ccccc3s2)c(O)c1 | 23.2%
12 | O=C(CC(C(=O)c1ccccc1)N1CCN(Cc2ccccc2)CC1)c1ccccc1 (stereo not drawn) | 41.8%
13 | CC(NC(N)=S)c1ccccc1 (stereo not drawn) | 108%
14 | C[C@]12CCC(=O)C=C1CC[C@H]1[C@@H]3C[C@@H](O)[C@](O)(C(=O)CO)[C@@]3(C)C[C@H](O)[C@@]12F | 104%
15 | O=C(Nc1ccc2c(c1)C(=O)c1ccccc1-2)c1ccccc1 | 63.8%
16 | COC(=O)C1=CCC(n2cnc3c(N)ncnc32)O1 (stereo not drawn) | 110%
17 | CCN(Cc1cccc(S(=O)(=O)[O-])c1)c1ccc(C(=C2C=CC(=[N+](CC)Cc3cccc(S(=O)(=O)O)c3)C=C2)c2ccccc2S(=O)(=O)O)cc1 | 104%
18 | CC(NC(=O)Oc1cccc2ccccc12)c1ccccc1 (stereo not drawn) | 98.9%
19 | OC(c1cc(-c2cccc(Cl)c2)nc2ccccc12)C1CCCCN1 (stereo not drawn) | -0.726% (active)
20 | O=C(Nc1ccccc1OC(=O)c1ccccc1)c1ccccc1 | 98.9%

Row | SMILES | growth
21 | Cc1ccccc1NC(=O)NC(CC(N)=O)c1ccc2c(c1)nc(-c1cccc(Oc3ccc(C(C)(C)C)cc3)c1)n2CCCN1CCCCC1C (stereo not drawn) | 74.4%
22 | O=C(C(=O)c1cc(Br)ccc1O)c1cc(Br)ccc1O | 55.8%
23 | Fc1ccccc1C1c2ccccc2-c2nccn21 (stereo not drawn) | 112%
24 | COc1cc(/C=C\C(C)=N\Nc2ccccc2)ccc1O | 97.6%
25 | COc1cc(/C=N/NC(=O)c2ccc(C(F)(F)F)nc2Nc2ccc(Cl)cc2C)ccc1O | 33.4%
26 | O=Cc1ccccc1C(=O)O | 103%
27 | COc1cc(NC(=O)NCc2ccco2)ccc1-c1ccc(NC(=O)NCc2ccco2)cc1OC | 60.2%
28 | COc1cccc(/C=N/Nc2nc3ccccc3s2)c1OC | 79.7%
29 | O=C(N/N=C/c1ccc(Cl)cc1Cl)c1ccccc1Nc1cccc(C(F)(F)F)c1 | 35.9%
30 | COc1ccc(NS(=O)(=O)N2CCCCC2)cc1 | 104%
31 | O=c1c2ccccc2c2nccn2c2cc(Cl)ccc12 | 138%
32 | COc1ccc(-c2ccc(O)c(C(=O)/C=C/c3cc(OC)c(OC)c(OC)c3)c2)cc1 | 85.7%
33 | Cn1cnc([N+](=O)[O-])c1Sc1nc(N)nc2nc[nH]c12 | 72.7%
34 | Cc1cc(=O)oc2cc(OCCn3c(C)nn(-c4ccc(Cl)cc4)c3=O)ccc12 | 41.9%
35 | O=C1C=CC(=O)N1c1ccccn1 | 97.4%
36 | CCN(CC)c1ccc(N=C2C=CC(=O)C=C2NC(C)=O)cc1 | 83.7%
37 | CC1CN(C2CCCCC2)C(=O)NC1=O (stereo not drawn) | 106%
38 | COc1ccc2cc(C3=CC(=O)CCC3)ccc2c1 | 107%
39 | COc1ccc(Cl)cc1Nc1nc(C(F)(F)F)ccc1C(=O)N/N=C/c1c(Cl)cccc1Cl | 39.2%

system: CAKI-1 renal; test: as above; conditions: 10 µM unless noted

Row | SMILES | growth
40 | COc1ccc2c(c1)CC[C@@H]1[C@@H]2CC[C@]2(C)[C@@H](O)C(=O)C[C@@H]12 | 97.4%
41 | C[C@@H]1CN(c2nc3c(cc2F)c(=O)c(C(=O)O)cn3C(C)(C)C)C[C@H](C)N1 | -7.72% (active)
42 | NS(=O)(=O)c1ccc(-n2ncc3c(NC4CCCCC4)ncnc32)cc1 | 39.6%
43 | CCOC(=O)C1=CCC(n2cc(C)c(=O)[nH]c2=O)O1 (stereo not drawn) | 85.8%
44 | O=CNc1ccc2c(c1)Cc1cc([N+](=O)[O-])ccc1-2 | 29.9%
45 | CC(=O)[C@H]1CC[C@H]2[C@@H]3C[C@H](C)C4=CC(=O)CC[C@]4(C)[C@H]3C(=O)C[C@]12C | 94.8%
46 | Cc1ccc2nc(SCC(=O)Nc3ccc(-c4nc5ccccc5s4)c(Cl)c3)[nH]c2c1 | 105%
47 | Cc1ccc(C(=O)Cc2ccccc2)c(O)c1 | 95%
48 | ICCC(c1ccccc1)(c1ccccc1)c1ccccc1 | 74.9%
49 | c1ccc(CN=C(NCc2ccccc2)NCc2ccccc2)cc1 | 84.8%
50 | Oc1ccc(/C=N/Nc2nc3ccccc3s2)c(O)c1 | 12.3%
51 | O=C(CC(C(=O)c1ccccc1)N1CCN(Cc2ccccc2)CC1)c1ccccc1 (stereo not drawn) | 73.5%
52 | CC(NC(N)=S)c1ccccc1 (stereo not drawn) | 104%
53 | C[C@]12CCC(=O)C=C1CC[C@H]1[C@@H]3C[C@@H](O)[C@](O)(C(=O)CO)[C@@]3(C)C[C@H](O)[C@@]12F | 78.5%
54 | O=C(Nc1ccc2c(c1)C(=O)c1ccccc1-2)c1ccccc1 | 74.7%
55 | COC(=O)C1=CCC(n2cnc3c(N)ncnc32)O1 (stereo not drawn) | 75.1%
56 | CCN(Cc1cccc(S(=O)(=O)[O-])c1)c1ccc(C(=C2C=CC(=[N+](CC)Cc3cccc(S(=O)(=O)O)c3)C=C2)c2ccccc2S(=O)(=O)O)cc1 | 96.7%
57 | CC(NC(=O)Oc1cccc2ccccc12)c1ccccc1 (stereo not drawn) | 121%
58 | OC(c1cc(-c2cccc(Cl)c2)nc2ccccc12)C1CCCCN1 (stereo not drawn) | -36.5% (active)
59 | O=C(Nc1ccccc1OC(=O)c1ccccc1)c1ccccc1 | 91.5%

Row | SMILES | growth
60 | Cc1ccccc1NC(=O)NC(CC(N)=O)c1ccc2c(c1)nc(-c1cccc(Oc3ccc(C(C)(C)C)cc3)c1)n2CCCN1CCCCC1C (stereo not drawn) | 92.6%
61 | O=C(C(=O)c1cc(Br)ccc1O)c1cc(Br)ccc1O | 50%
62 | Fc1ccccc1C1c2ccccc2-c2nccn21 (stereo not drawn) | 66.5%
63 | COc1cc(/C=C\C(C)=N\Nc2ccccc2)ccc1O | 82.3%
64 | COc1cc(/C=N/NC(=O)c2ccc(C(F)(F)F)nc2Nc2ccc(Cl)cc2C)ccc1O | 39.6%
65 | O=Cc1ccccc1C(=O)O | 96%
66 | COc1cc(NC(=O)NCc2ccco2)ccc1-c1ccc(NC(=O)NCc2ccco2)cc1OC | 105%
67 | COc1cccc(/C=N/Nc2nc3ccccc3s2)c1OC | 78.8%
68 | O=C(N/N=C/c1ccc(Cl)cc1Cl)c1ccccc1Nc1cccc(C(F)(F)F)c1 | 55.5%
69 | COc1ccc(NS(=O)(=O)N2CCCCC2)cc1 | 103%
70 | O=c1c2ccccc2c2nccn2c2cc(Cl)ccc12 | 75.2%
71 | COc1ccc(-c2ccc(O)c(C(=O)/C=C/c3cc(OC)c(OC)c(OC)c3)c2)cc1 | 86.5%
72 | Cn1cnc([N+](=O)[O-])c1Sc1nc(N)nc2nc[nH]c12 | 38.4%
73 | Cc1cc(=O)oc2cc(OCCn3c(C)nn(-c4ccc(Cl)cc4)c3=O)ccc12 | 19.5%
74 | O=C1C=CC(=O)N1c1ccccn1 | 104%
75 | CCN(CC)c1ccc(N=C2C=CC(=O)C=C2NC(C)=O)cc1 | 105%
76 | CC1CN(C2CCCCC2)C(=O)NC1=O (stereo not drawn) | 103%
77 | COc1ccc2cc(C3=CC(=O)CCC3)ccc2c1 | 102%
78 | COc1ccc(Cl)cc1Nc1nc(C(F)(F)F)ccc1C(=O)N/N=C/c1c(Cl)cccc1Cl | 34.9%
